These are literature values, as cited in PubChem BioAssay AID977611.

Hit rate of the full screen: of about 3,900 compounds, about 3,900 (100%) were called active. No cut-off is given here; in the data, nearly all actives have Kd up to about 4200 µM. The set was probably picked from earlier hits. The list shows a part of the results. *1 amine or outer side, *2 acyl side, *3 side chain or, on linkers, in order; H or OH if unused. Where a SMILES comes first, the peptide text is derived from it. Bridges are numbered along the chain shown (N, C = ends). Side-chain parts run from the residue outwards. [ ]: non-standard residue; d: D form. X1 = CC(C)C[C@@H](C(=O)[*:2])N(C[C@H](Cc1ccccc1)N[*:3])[*:1]; Orn(CH(NH2)2) = NC(N)NCCC[C@H](N)C(=O)O; S5 = C=CCCC[C@](C)(N)C(=O)O

This series is described as follows: PubChem AID 977611. Particulars: PDB protein-ligand complexes, literature Kd.

For `C[C@H](CC(=O)O)c1n[nH]c2nc(N)[nH]c(=O)c2c1=O`, the Kd (protein: Dihydropteroate Synthase, PDB entry 4d8z) was 0.51 µM (active). For `Nc1nc2[nH]nc(CCC(=O)O)c(=O)c2c(=O)[nH]1`, the Kd (protein: Dihydropteroate Synthase, PDB entry 4db7) was 0.273 µM (active).

For `COc1ccccc1[C@@H](Br)[C@H](NC(=O)c1ccc([N+](=O)[O-])cc1)C(=O)N1CCCCC1`, under “protein: Capsid protein, PDB entry 4g93”, the Kd is 300 µM (active).

On to `Nc1ncnc2c1ncn2[C@@H]1O[C@H](COP(O)O)[C@@H](O)[C@H]1O`, for which, for the setting “PDB entry 4qsk”, the equilibrium dissociation constant (Kd) was 8 µM (active). Take `C[C@@H](Oc1ccc(Oc2ncc(C(F)(F)F)cc2Cl)cc1)C(=O)O`: the Kd (protein: carboxyltransferase subunit of ACC (AccD6), PDB entry 4g2r) is 35.8 µM (active). As to `OC(Cc1cccc(-c2cccc3c2oc2ccccc23)c1)([P+](O)(O)O)[P+](O)(O)O`, the Kd (protein: Diterpene synthase Rv3378c, PDB entry 3wqm) was 0.56 µM (active).

For `CN1CCN(c2cccc(CN)c2)CC1`, the Kd (protein: CATIONIC TRYPSIN, PDB entry 4abg) is 271 µM (active). Consider `CC(C)C[C@@H]1NC(=O)[C@H](C)NC(=O)[C@@H]2CSSC[C@H](NC(=O)CN)C(=O)N[C@@H](CSSC[C@@H](C(=O)O)NC(=O)[C@H](Cc3ccc(O)cc3)NC(=O)[C@H](CCCCN)NC(=O)[C@@H]3CCCN3C(=O)[C@H](CC(N)=O)NC(=O)[C@H](CC(N)=O)NC1=O)C(=O)N[C@@H](CO)C(=O)N[C@@H](CC(C)C)C(=O)N1CCC[C@H]1C(=O)N1CCC[C@H]1C(=O)N2` (H-GCCSLPPCALNNPKYC-OH; disulfide 2-8, 3-16), for which the Kd (protein: nicotinic acetylcholine receptor homolog AChBP(?7-nAChR), PDB entry 2br8) is 0.0326 µM (active).

Consider `Cc1ccc(C(=O)Nc2ccc(S(O)(O)O)c3cc(S(O)(O)O)cc(S(O)(O)O)c23)cc1N`, for which the Kd (protein: Nucleocapsid protein, PDB entry 4j4v) was 0.44 µM (active). Take `NCCc1c[nH]c2ccccc12`: under “protein: Biogenic amine-binding protein, PDB entry 4ge1”, the Kd is 0.37 µM (active). On to `Cc1[nH]c2ccccc2c1CC(=O)N[C@@H](Cc1ccccc1)C(=O)N(C)c1ccccc1`, for which the Kd is 0.26 µM (active) (protein: CAPSID PROTEIN P24 CA Hexamer, PDB entry 4qnb) and 0.12 µM (active) (protein: Capsid protein p24, PDB entry 4u0e).

For `CC(C)C[C@H](NC(=O)[C@@H](NC(=O)[C@@H]1CCCN1)C(C)C)C(=O)N[C@@H](Cc1ccccc1)C(=O)N1CCC[C@H]1C(=O)NCC(=O)N[C@@H](CCC(N)=O)C(=O)N1CCC[C@H]1C(=O)N[C@@H](Cc1ccccc1)C(=O)NCC(=O)N[C@@H](CCC(N)=O)C(=O)N1CCC[C@H]1C(=O)N1CCC[C@H]1C(=O)O` (H-PVLFPGQPFGQPP-OH), the Kd (protein: CAPSID PROTEIN P24 CA Hexamer, PDB entry 4wym) was 99.8 µM (active).

Turning to H-PVLFPGAPFGQPPA-OH, the Kd (protein: Capsid protein p24, PDB entry 4u0b) was 50 µM (active). As to H-PVLFPGQPFGQPPA-OH, the Kd (protein: Capsid protein p24, PDB entry 4u0a) was 50 µM (active).

As for `CC(C)C[C@H](NC[C@H](Cc1ccccc1)NC(=O)[C@H](CC(N)=O)NC(=O)CNC(=O)[C@@H]1CCCN1C(=O)[C@@H](N)CCCNC(N)N)C(=O)N[C@@H](CCC(N)=O)C(=O)N[C@@H](CO)C(=O)N[C@@H](CCCNC(N)N)C(=O)N1CCC[C@H]1C(N)=O` (H-[X1]([Asn-Gly-Pro-Orn(CH(NH2)2)])QS[Orn(CH(NH2)2)]P-NH2), the Kd runs as follows: (protein: PR(HIV-1 protease) with the V82A mutation (PRV82A), PDB entry 2aof) 28.2 µM (active); (protein: wild-type PR(HIV-1 protease), PDB entry 2aoi) 96.7 µM (active). Turning to `COC(=O)C[C@@H]1N=C(c2ccc(Cl)cc2)c2c(sc(C)c2C)-n2c(C)nnc21`, the Kd (protein: Bromodomain-containing protein 4, PDB entry 4f3i) is 0.0361 µM (active). On to `NC1NC(=O)c2ncn([C@@H]3O[C@H](CO[P+](O)(O)O[C@H]4[C@@H](O)[C@H](n5cnc6c5NC(N)NC6=O)O[C@@H]4COP(O)O)[C@@H](OP(O)O)[C@H]3O)c2N1` (stereo not given in full), for which the Kd (protein: Simian 11 rotavirus (serotype 3 / strain SA11-Ramig), PDB entry 4g0a) was 0.0253 µM (active). Regarding `C[C@H]1OC(c2cccc(O)c2O)=N[C@@H]1C(=O)N(CCCNC(=O)c1cccc(O)c1O)CCCNC(=O)c1cccc(O)c1O`, where the note is “protein: Neutrophil gelatinase-associated lipocalin, PDB entry 4k19”, the Kd is 0.0044 µM (active). In the case of H-EDMFAKLKDKFFNEINK-OH, the Kd (PDB entry 2nm1) is 0.034 µM (active).

As for H-TFKKTN-OH, the Kd (protein: Coatomer subunit beta', PDB entry 4j86) was 171 µM (active). In the case of H-ITFEDLLDYYGP-OH, the Kd reads like this: (protein: HIV-1 Capsid Protein(L211S), PDB entry 3ds4) 64.5 µM (active); (protein: HIV-1 Capsid Protein(N183A), PDB entry 3ds0) 14.9 µM (active); (protein: HIV-1 Capsid Protein(Y169A), PDB entry 3ds3) 6 µM (active). On to `CC(C)C[C@H](NC(=O)[C@@H](NC(=O)[C@H](CCC(=O)O)NC(=O)[C@@H](N)Cc1ccc(O)cc1)[C@@H](C)O)C(=O)N[C@@H](CO[P+](O)(O)O)C(=O)N[C@@H](CC(=O)O)C(=O)N[C@@H](CO[P+](O)(O)O)C(=O)N[C@@H](CCC(=O)O)C(=O)O`, for which, for the setting “protein: Msx2-interacting protein, PDB entry 2rt5”, the Kd was 0.19 µM (active). `CC[C@H](C)[C@H](N)C(=O)N[C@H](C(=O)N[C@@H](Cc1ccccc1)C(=O)N[C@@H](CCC(=O)O)C(=O)N[C@@H](CC(=O)O)C(=O)N[C@@H](CC(C)C)C(=O)N[C@@H](CC(C)C)C(=O)N[C@@H](CC(=O)O)C(=O)N[C@@H](Cc1ccc(O)cc1)C(=O)N[C@@H](Cc1ccc(O)cc1)C(=O)NCC=O)[C@@H](C)O` (H-ITFEDLLDYYG-aldehyde): the Kd (protein: HIV-1 Capsid Protein(E187A), PDB entry 3ds1) was 2 µM (active). On to `CC(C)C[C@H](NC(=O)[C@H](CCCCN)NC(=O)[C@H](CC(C)C)NC(=O)[C@@H](NC(=O)[C@H](CC(N)=O)NC(=O)[C@H](CCC(N)=O)NC(=O)[C@H](CCCCN)NC(=O)[C@@H](NC(=O)[C@H](Cc1ccc(O)cc1)NC(=O)[C@H](CCCCN)NC(=O)[C@@H]1CCCN1)C(C)C)[C@@H](C)O)C(=O)N[C@@H](C)C(=O)N[C@H](C(=O)O)[C@@H](C)O`, for which the dissociation constant (Kd) (protein: SEC3 wt, PDB entry 1jwm) was 270 µM (active).

As to `CC[C@H](C)[C@H](N)C(=O)N[C@H](C(=O)N[C@@H](Cc1ccccc1)C(=O)N[C@@]1(C)CCC/C=C\CCC[C@@](C)(C(=O)N[C@@H](Cc2ccc(O)cc2)C(=O)N[C@@H](Cc2ccc(O)cc2)C(=O)NCC(=O)N[C@@H](CCCCN)C(=O)N[C@@H](CCCCN)C(=O)N[C@@H](CCCCN)C(=O)O)NC(=O)[C@H](CC(C)C)NC(=O)[C@H](CC(C)C)NC(=O)[C@H](CC(=O)O)NC1=O)[C@@H](C)O` (H-ITF[S5]DLL[S5]YYGKKK-OH; staple (Z) 4-8), for the setting “protein: Capsid protein p24(W184A, M185A), PDB entry 2l6e”, the Kd is 1 µM (active). As for H-ITYDKGIQTDQ-OH, the dissociation constant (Kd) (protein: Dynein light chain 1, cytoplasmic, PDB entry 4ht6) is 0.62 µM (active).
